Results as given in PubChem BioAssay (EPA / NIEHS).
Inconclusive results are not listed. Active and inactive are the calls of the source. The calls were made as follows: active = hit-call score of the fitted dose curve at least 0.9, where 1 is the maximum; inconclusive = response in the unintended direction; inactive = score below 0.9.

Each molecule was assayed against Androgen receptor (Homo sapiens) (UniProt P10275) (assay: ATG_AR_TRANS: Attagene TRANS-FACTORIAL HepG2 Assay for human Androgen Receptor (AR) (AID 2282973)). Conditions: HepG2 Attagene TRANS-FACTORIAL AR reporter transcription.
Androgen receptor (Homo sapiens), sequence (P10275 whole entry, looked up, the tested form may be a part): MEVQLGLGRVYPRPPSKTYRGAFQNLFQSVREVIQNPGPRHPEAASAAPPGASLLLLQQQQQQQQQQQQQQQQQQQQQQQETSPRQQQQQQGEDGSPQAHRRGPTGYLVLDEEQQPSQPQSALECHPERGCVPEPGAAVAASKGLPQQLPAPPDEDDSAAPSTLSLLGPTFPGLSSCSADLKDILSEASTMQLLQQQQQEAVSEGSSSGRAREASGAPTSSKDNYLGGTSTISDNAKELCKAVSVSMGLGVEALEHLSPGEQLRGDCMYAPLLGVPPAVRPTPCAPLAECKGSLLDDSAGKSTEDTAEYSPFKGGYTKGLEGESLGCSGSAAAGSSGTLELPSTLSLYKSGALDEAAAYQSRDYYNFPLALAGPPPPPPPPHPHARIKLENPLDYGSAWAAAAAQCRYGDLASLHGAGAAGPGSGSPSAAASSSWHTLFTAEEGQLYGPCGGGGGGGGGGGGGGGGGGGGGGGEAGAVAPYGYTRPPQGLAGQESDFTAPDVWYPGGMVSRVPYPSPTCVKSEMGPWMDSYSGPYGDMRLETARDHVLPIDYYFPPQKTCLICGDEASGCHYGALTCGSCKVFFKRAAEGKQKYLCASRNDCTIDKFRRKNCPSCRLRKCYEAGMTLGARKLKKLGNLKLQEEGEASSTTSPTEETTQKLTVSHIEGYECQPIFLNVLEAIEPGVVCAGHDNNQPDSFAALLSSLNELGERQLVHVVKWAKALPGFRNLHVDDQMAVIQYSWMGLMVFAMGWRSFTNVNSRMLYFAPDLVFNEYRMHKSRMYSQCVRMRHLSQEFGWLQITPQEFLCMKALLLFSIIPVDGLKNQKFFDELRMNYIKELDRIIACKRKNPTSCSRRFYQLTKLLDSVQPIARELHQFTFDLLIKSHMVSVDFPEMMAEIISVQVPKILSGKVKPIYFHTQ
How it was run: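 Readout is reporter transcript abundance, quantified by fluorescent RT-PCR products separated on capillary electrophoresis. Human HepG2 liver cells carried transiently transfected NR-Gal4 chimera plus GAL4-UAS reporter constructs and were dosed for 24 h; activity scored upward versus DMSO.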
In the case of `COc1ccc(O)cc1`, the outcome was “inactive”.
`C=CC(=O)OCCOC(=O)C=C` was tested, and the outcome was “inactive”.
With `NNC(=O)c1cccc(C(=O)NN)c1` the outcome was “inactive”.
For `CCCC(=O)c1cc(O)c(O)cc1O`, the outcome was “inactive”.
`O=C(NCc1ncc(C(F)(F)F)cc1Cl)c1c(Cl)cccc1Cl` was tested, and the outcome was “inactive”.
`Cc1cccc(C(=O)O)c1` was tested, and the outcome was “inactive”.
For `O=C(OC(=O)C(F)(F)C(F)(F)F)C(F)(F)C(F)(F)F`, the outcome was “inactive”.
For `CC=CC(=O)C1=C(C)C=CCC1(C)C`, the outcome was “inactive”.
`C#CC(O)C(CC)CCCC` (centres undefined) was tested, and the outcome was “inactive”.
In the case of `COCCOCCOCCOCCOC`, the outcome was “inactive”.
In the case of `Cc1ccc(C)c(O)c1C`, the outcome was “inactive”.
`CC1=CC2C3C=CC(C3)C2C1C` (centres undefined) was tested, and the outcome was “inactive”.
With `CCCCCCCCCCCCC[N+](C)(C)Cc1ccccc1` the outcome was “inactive”.
With `Cn1cccc1` the outcome was “inactive”.
In the case of `CC1CNCC(C)O1` (centres undefined), the outcome was “inactive”.
With `COC(=O)c1cccnc1` the outcome was “inactive”.
For `CC(=O)OC1CCCCC1`, the outcome was “inactive”.
With `CCc1ccc(C)nc1` the outcome was “inactive”.
In the case of `O=C(O)c1cccc(Cl)n1`, the outcome was “inactive”.
In the case of `O=S(=O)(O)C(F)(F)C(F)(F)C(F)(F)C(F)(F)C(F)(F)C(F)(F)C(F)(F)C(F)(F)C(F)(F)C(F)(F)F`, the outcome was “inactive”.
In the case of `CC(CC(C)(C)C)CC(C)(C)CC(C)(C)C` (centres undefined), the outcome was “inactive”.
With `CCOC(=O)[C@H](O)[C@@H](O)C(=O)OCC` the outcome was “inactive”.
In the case of `CC(=O)CC(C)(C)O`, the outcome was “inactive”.
In the case of `C=CCc1cc(S(=O)(=O)c2ccc(O)c(CC=C)c2)ccc1O`, the outcome was “inactive”.
With `CC(=O)CC(=O)Nc1ccc(C)cc1C` the outcome was “inactive”.
For `CC(C)CCCCCCc1ccc(OCCOCCO)cc1`, the outcome was “inactive”.
`C=COCCCC` was tested, and the outcome was “inactive”.
With `CCc1cccc(C)c1N` the outcome was “inactive”.
`CC(C)[C@@H]1CC[C@@H](C)C[C@H]1O` was tested, and the outcome was “inactive”.
